From ChEMBL document CHEMBL3988442, “University of Dundee, Small-Polar-MMV Screening Library” (2021)
About 900 (1.7%) of roughly 53,000 compounds showed an effect of 50% or more. For the sample, strong results were picked, then their nearest neighbours and some compounds at random.

The compounds below were run on Mycobacterium tuberculosis (assay: Cornell - Phenotypic assay to identify agents that inhibit growth of Mycobacterium tuberculosis). Details: 10 mM as filed; unlikely as a test dose.
Type: functional
Design: scale not given: direction of the effect not stated beside the values

| SMILES | Percent Effect [%] |
| --- | --- |
| CC1(C)OC(=O)N(CC(=O)N2CCC(c3ccccc3Cl)C2)C1=O (stereo not given) | 25.58 |
| CCOC(=O)C1=NOC(Cc2cc(OC)c3c(c2)OCO3)C1 (stereo not given) | 94.96 |
| Cc1nc(-c2cccc(N3CCC(NC4CCOCC4)CC3)c2)cs1 | 35.61 |
| Cc1n[nH]c(C)c1NC(=O)C1CCCN(C(=O)NCC(C)C)C1 (stereo not given) | -0.6091 |
| N[C@H]1CC[C@@H](n2cc(C(=O)NC3COc4ccccc43)nn2)CC1 (stereo not given in full) | 8.791 |
| CCCC(NC(=O)c1occc1C)c1nnn[nH]1 (stereo not given) | -83.42 |
| CCC(CO)NC(=O)Nc1ccc(OCC(F)(F)F)c(C)c1 (stereo not given) | -5.78 |
| CN1CCN(c2cc(N3CCCC3CO)ncn2)Cc2ccccc21 (stereo not given) | -16.34 |
| CN1CCN(Cc2cccnc2)C(=O)C12CCN(Cc1ccco1)CC2.O=C(O)C(F)(F)F.O=C(O)C(F)(F)F.O=C(O)C(F)(F)F | 15.2 |
| Cc1cc(O)cc(=O)n1CCCC(=O)Nc1n[nH]c2cc(Br)ccc12 | 104.6 |
| Cc1nn2c(N3CCC(C(N)=O)CC3)cc(-c3ccccc3)nc2c1C | 21.25 |
| Cn1ncc2c(NCCCOc3cccnc3)nc(C3CCCC3)nc21 | -0.5342 |
| Cc1nc(-n2nc(-c3cccs3)cc2N)[nH]c(=O)c1C | 75.1 |
| COCC(=O)N1C[C@@H](c2cccc(F)c2)[C@H]2[C@H]1CCCCCN2C(C)=O | -30.92 |
| CS(=O)(=O)c1cccc(OCC(=O)N2CCCC2c2ccc[nH]2)c1 (stereo not given) | 58.54 |
| CO[C@@H]1CCC[C@@H](NC(=O)CCCn2cncn2)[C@H]1O | 5.133 |
| Cc1nn(C)c(N(C)C)c1CNC(C)c1cccc(OC(C)C)c1 (stereo not given) | 54.17 |
| O=S(=O)(N1CCCCC1)N1CCC(Oc2cnccn2)CC1 | 20.22 |
| COC(=O)C1CCN(C(=O)c2ccc(N(C)S(C)(=O)=O)c(C)c2)CC1 | -22.29 |
| Cc1cc(N[C@H]2CCCN(Cc3ccccc3)C2)n2nc(C)cc2n1 | -6.549 |
| COc1ccc(NC(=O)N2CCC(c3noc(C)n3)CC2)cc1C | 55.08 |
| COCC(=O)NCc1ccc(-c2ncncc2C(=O)N(C)C)cc1 | 50.66 |
| Cc1cc2c(cc1C)OC1(C=C2)CCN(CC(=O)N2CCOCC2)CC1 | 44.67 |
| Cn1ncc2c(NCC3CCCN3c3cccnn3)ncnc21 (stereo not given) | 19.68 |

| SMILES | Percent Effect [%] |
| --- | --- |
| CC(=O)N1CCC(c2nccnc2-c2ccc(C(=O)O)cc2)CC1 | -19.35 |
| COc1ccccc1C1CC(=O)Nc2nc(N3CCCCC3)sc21 (stereo not given) | 102.8 |
| O=S(=O)(NC1CCC2(CC1)OCCO2)c1ccccc1Br | 9.266 |
| O=c1oc(-c2ccc(F)cc2)nn1CN1CCSCC1 | -31.85 |
| O=C(O)CC(O)(CC(=O)O)C(=O)O.O[C@@]1(c2ccccn2)CC[C@H]2CN(Cc3cccc(Cl)c3Cl)C[C@H]21 | 3.215 |
| CCOc1ccc(NC(=O)NCc2csc(NC)n2)cc1C | 21.98 |
| CCn1nc(C)cc1C(=O)NCc1cc(N(C)C)nc2ccccc12 | 34.42 |
| O=C(Nc1ccc(Br)cc1F)c1cc(CN2CCOCC2)on1 | 74.1 |
| COc1ccc(NC2CCCN(Cc3cnc(N(C)C)s3)C2)cc1 (stereo not given) | 47.8 |
| Cc1nc(CCN2CCC(Oc3ccccc3F)CC2)c(C)s1 | 4.042 |
| CSC(C)C(=O)N1CCCN(Cc2nccn2C)CC1 (stereo not given) | -38.31 |
| Cc1nc2c(NC(CC(C)(C)C)c3cccnc3)ncnc2o1 (stereo not given) | -7.649 |
| CCN1CCCC(O)(c2nc(C)c(CCOc3ccccc3Cl)s2)CC1 (stereo not given) | 12.65 |
| Cc1cc(C)n(CCNCc2cc(-c3ccc(Cl)cc3)c[nH]c2=O)n1 | -2.359 |
| Cc1ccc(CN2CCN(CC(=O)Nc3ccc4nsnc4c3)CC2)o1 | 54.44 |
| CN(Cc1cnccn1)S(=O)(=O)c1ccc(C(F)(F)F)nc1 | -14.08 |
| CN(Cc1cc2cc(F)ccc2[nH]1)C(=O)C1CC(=O)N(C2CC2)C1 (stereo not given) | 52.25 |
| COc1cccc(CC(C)NC(=O)NCCNC(C)=O)c1 (stereo not given) | 11.1 |
| COc1cccc(Cn2[nH]c(C)c3c(NC(=O)C(C)OC)nnc2-3)c1 (stereo not given) | 19.31 |
| COCCn1ccc2c(C(=O)O)cccc21 | 17.17 |
| Cc1cc(C)n(CC(=O)N2CCCCC2CCN(C)C)c(=O)n1 (stereo not given) | 19.58 |
| O=C(c1cc(-c2ccco2)cs1)N1CCOCC1 | 26.26 |
| CN(C)c1cc(C2CCCN(C(=O)c3noc4c3CCCC4)C2)ccn1 (stereo not given) | 38.49 |
| Cc1cc(F)ccc1N1CCCC(Nc2nccn3cnnc23)C1=O (stereo not given) | -2.577 |

| SMILES | Percent Effect [%] |
| --- | --- |
| Cc1nn2c(N3CCC(O)C3)cc(-c3ccccc3)nc2c1C (stereo not given) | 16.78 |
| NS(=O)(=O)c1ccc(N2CCN(CCCc3cn[nH]c3)CC2)cc1 | -32.06 |
| CCCc1nc(NC2(COC)CCCC2)c2cnn(C)c2n1 | 21.48 |
| Cc1cccc(NC(=O)C2CCc3ccccc3N2)c1.Cl (stereo not given) | 44.23 |
| O=C(CCn1cccn1)N1CC[C@@H](c2ccc3ccccc3c2)[C@H](O)C1 | -1.48 |
| CC(NC(=O)N1CCNC(=O)CC1)c1ccc(OC(F)F)cc1 (stereo not given) | -26.09 |
| COc1cccc(Nc2nc(N3CCCC3)nc3c2CNCC3)c1.Cl | 17.23 |
| Cc1noc([C@]23COC[C@H]2CN(C(=O)COC2CCCC2)C3)n1 | 1.713 |
| COCCN1C(=O)CC(N2CCN(c3ccc(OC)cc3)CC2)C1=O (stereo not given) | 55.38 |
| CC1CCN(c2ccc(=O)n(CC(=O)NCCc3ccccc3)n2)CC1 | 45.57 |
| Cc1nn(CC(C)C)cc1S(=O)(=O)N(C)Cc1nonc1C | 22.09 |
| Cn1nccc1-c1ccc2nc(C3CCN(CC4CC4)CC3)nn2c1.O=C(O)C(F)(F)F.O=C(O)C(F)(F)F | -10.01 |
| Cc1cc(C(=O)Nc2cccn(Cc3ccc(F)cc3)c2=O)no1 | 24.65 |
| COc1cc(C)nc(N2CCN(C(=O)c3ccn(C)c(=O)c3)CC2)n1 | 29.4 |
| COCc1nc(CNc2cccc(-c3nc(C)c(C)o3)c2)cs1 | 46.4 |
| COc1cccc(-c2nc(CNC(C)Cn3cccn3)cs2)c1 (stereo not given) | 32.64 |
| CCNC(c1ccc(CC)cc1)c1cccnc1 (stereo not given) | -41.16 |
| Nc1cc(N2CCOCC(Cc3ccc4[nH]ccc4c3)C2)ncn1 (stereo not given) | 103.2 |
| Cc1cccc(CN2CCC(Cc3ccccc3F)CC2)n1 | 56.1 |
| Cc1csc(N2CCCN(C(=O)c3csc(C)n3)CC2)n1 | 20.78 |
| CN(C)c1ncc(CN2CCC(O)(c3ccccc3F)CC2)cn1.O=C(O)CC(O)(CC(=O)O)C(=O)O | 6.266 |
| CC(C(=O)Nc1ccccc1Sc1ccccc1)S(C)(=O)=O (stereo not given) | 13.38 |
